# An excerpt weighted towards active compounds, which were near 0.45% of everything screened.
# Menin MLL FP FL: inhibitors of human menin-MLL interaction, wild-type MLL peptide. AID 1766. 290,000 tested, under 10 active. Fluorescence polarization, fluorescein-MLL peptide displacement from menin. FP activity change, % at 61.4 µM; active = well fitted curve in the direction sought with a large enough effect in the polarisation, not every such curve was filed as active; inconclusive = small, poorly fitted or top-dose-only effect, or effect the other way, or a change in a side signal; inactive = no such curve, though single readings can be large or run the other way; the % refers to the polarisation; note: % of control where 0% means no effect
# ASM inhibitor: blocks human secretory acid sphingomyelinase. placental ASM, HMU-PC fluorogenic substrate, 60 min. Potency, µM (top dose mostly 57.5 µM), for the others: top-dose activity change, negative = inhibition, actives largely listed as inhibitors. 340,000 compounds, 0.006% hits; active = well fitted inhibition curve with a large enough effect; inconclusive = small, poorly fitted or top-dose-only effect; inactive = no such curve, though single readings can be large or run the other way; note: potency is the fitted concentration of half-maximal effect
# Target sequence (P17405 47-631 limits assumed): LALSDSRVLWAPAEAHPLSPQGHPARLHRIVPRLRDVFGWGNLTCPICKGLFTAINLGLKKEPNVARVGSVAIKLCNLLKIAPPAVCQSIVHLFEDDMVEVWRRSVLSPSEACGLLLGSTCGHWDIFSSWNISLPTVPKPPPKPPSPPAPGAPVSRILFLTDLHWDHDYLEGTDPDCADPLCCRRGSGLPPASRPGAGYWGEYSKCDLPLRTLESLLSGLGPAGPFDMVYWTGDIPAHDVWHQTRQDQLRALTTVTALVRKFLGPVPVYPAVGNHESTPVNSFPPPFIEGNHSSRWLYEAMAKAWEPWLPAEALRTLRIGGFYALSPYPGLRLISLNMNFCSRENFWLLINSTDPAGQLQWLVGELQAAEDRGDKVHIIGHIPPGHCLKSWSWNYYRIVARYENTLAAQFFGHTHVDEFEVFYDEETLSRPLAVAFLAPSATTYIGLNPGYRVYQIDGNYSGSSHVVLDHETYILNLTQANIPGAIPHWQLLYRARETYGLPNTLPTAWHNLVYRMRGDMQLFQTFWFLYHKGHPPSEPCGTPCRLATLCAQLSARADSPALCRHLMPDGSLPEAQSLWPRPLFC
#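 Human placenta-derived ASM enzyme was preincubated with compound for 10 minutes at room temperature, then given fluorogenic substrate HMU-PC0 (9 uM final) for 60 minutes at 37 °C; a pH 10 stop preceded fluorescence reading at Ex 386/Em 447 nm.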
# pAkt inh: inhibitors of Akt phosphorylation. Neuro2A IGF-stimulated pAkt S473 HTRF, 20 min; stronger effect = lower value. activity change, % for hits at 50 µM. 360,000 compounds, 0.32% hits; in the data active = activity change below about -80%; inconclusive = mostly about -51% to -80%; note: % is set by controls: 0 for no effect and ±100 for the full control effect
#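 Neuro2A cells (4,500/well, DMEM with 0.5% FBS) were treated with compound at a single 50 µM final concentration, stimulated with 6 nM IGF for 20 min at 37 °C, and lysed. Phospho-Akt Ser473 was read by HTRF as 665/615 ratio ×10^4.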
# CXXC DNA block: inhibitors of human MLL CXXC domain-DNA interaction; Q03164; Potency, µM (top dose mostly 115 µM), for the others: at the top dose activity change, negative = inhibition, actives largely listed as inhibitors; 290,000 compounds, 0.037% hits; MLL-CXXC / FITC-HOXA9 DNA fluorescence polarization; active = well fitted inhibition curve with a large enough effect in the polarisation, with a control signal flat, not every such curve was filed as active; inconclusive = small, poorly fitted or top-dose-only effect, or effect the other way, or a change in a side signal; inactive = no such curve, though single readings can be large or run the other way; the % refers to the polarisation; note: potency is the fitted concentration of half-maximal effect
#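 Purified MLL-CXXC (added from a 7 uM solution) was preincubated 5 min at ambient with pinned compounds in 50 mM Tris-HCl pH 7.5, 50 mM NaCl, 1 mM DTT, 0.05% BSA. Fluorescein-labeled HOX-A9 DNA (50 nM solution) followed, 30 min, then polarization read.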
# MBNL1-CUG inh: blocks human MBNL1 binding to CUG repeat RNA. Potency, µM (highest dose often 57.5 µM), for the others: at the top dose activity change, negative = inhibition, most hits filed as inhibitors. 280,000 compounds, 0.036% hits. Q9NR56. TR-FRET MBNL1-His/biotin-(CUG)12 binding, 665/545 ratio; active = well fitted inhibition curve with a large enough effect in the signal ratio, with a control signal flat, not every such curve was filed as active; inconclusive = small, poorly fitted or top-dose-only effect, or effect the other way, or a change in a side signal; inactive = no such curve, though single readings can be large or run the other way; the % refers to the signal ratio; note: potency is the fitted concentration of half-maximal effect; % is set by controls: 0 for no effect and ±100 for the full control effect
#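 MBNL1-His + Biotin-(CUG)12, cpd titration 92 nM–58 uM; Tb anti-His Ab 0.055 ng/ul, SA-XL665 5 nM (final); 60 min RT; ratiometric 665/545 nm, Ex 340 nm; normalized to buffer and full-complex controls.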
# Menin MLL FP TR: menin-MLL binding inhibition, Texas Red mutant peptide; Menin + Texas Red MLL mutant peptide, fluorescence polarization; AID 1768; Potency, µM (top dose mostly 61.6 µM), for inactives: at the top dose FP activity change, negative = inhibition, actives largely listed as inhibitors; 270,000 compounds, 0.23% hits; O00255; active = well fitted inhibition curve with a large enough effect in the polarisation, with a control signal flat, not every such curve was filed as active; inconclusive = small, poorly fitted or top-dose-only effect, or effect the other way, or a change in a side signal; inactive = no such curve, though single readings can be large or run the other way; the % refers to the polarisation; note: potency is the fitted concentration of half-maximal effect; % of control where 0% means no effect
# Numbers without * were called inactive; i = inactive; ? = inconclusive; nt = no result given.
SMILES,Menin MLL FP FL,ASM inhibitor,pAkt inh,CXXC DNA block,MBNL1-CUG inh,Menin MLL FP TR
O=C1CSC(c2ccc(F)cc2)N1c1c(F)cccc1F (stereo not drawn),1,2%,i,-8%,0%,-19%
COC(=O)c1cc(C(=O)OC)cc(N2C(=O)CN=C2Nc2nc(C)cc(C)n2)c1,0,6%,-80%*,0%,7%,?
CCn1c(SCC(=O)NCCOC)nc2sc(C)c(C)c2c1=O,3,nt,nt,14%,-4%,-27%
COc1cc(OC)cc(C2C(C#N)=C(N)Oc3n[nH]c(-c4cccnc4)c32)c1 (stereo not drawn),-1,-2%,i,-4%,13%,13%
CN(C(=O)/C=C/c1ccco1)c1ccccc1C(=O)O,0,-3%,i,4%,-2%,7%
CCOc1ccc(N2CC(C(=O)NCCc3ccc(OC)c(OC)c3)CC2=O)cc1 (stereo not drawn),-2,0%,-107%*,-5%,-4%,12%
O=C(Nc1cccc(Cl)c1)N(Cc1nc2ccccc2c(=O)[nH]1)C1CCCC1,-1,-6%,i,-1%,-11%,2%
CN(Cc1c(F)cccc1Cl)C(=O)C1CC(=O)N(CCc2ccccc2)C1 (stereo not drawn),2,-2%,i,4%,-5%,?
CC(=O)C(C)Sc1nnc(-c2ccccc2F)n1C1CC1 (stereo not drawn),0,-4%,i,-12%,-4%,6%
Cc1noc(NS(=O)(=O)c2ccc(NC(=O)C(Cl)(Cl)Cl)cc2)c1C,-5,3%,i,-2%,0%,16%
CN(CC(=O)Nc1ccccc1Br)C(=O)CNC(=O)c1ccco1,nt,1%,i,nt,nt,nt
COc1ccc(CCNC(=O)CN2C(=O)C3(OCCCO3)c3ccccc32)cc1OC,1,-2%,-90%*,-8%,-9%,16%
O=C(NC(=S)N1CCN(c2ccc([N+](=O)[O-])cc2)CC1)c1ccco1,2,-2%,i,-4%,32%,8%
O=C(O)c1cccc(S(=O)(=O)Nc2ccc3oc(=O)sc3c2)c1,8,9%,-114%*,0%,-5%,16%
CC(C)CCN1CN(S(=O)(=O)c2cccs2)c2nc3ccccc3nc21,0,5%,-107%*,15%,16%,0%
O=C(NCCO)N1c2ccccc2Sc2ccccc21,0,1%,i,-7%,-1%,0%
COc1ccc(C(=O)OCC(=O)Nc2cccc(C(C)=O)c2)c(OC)c1OC,0,0%,i,18%,-4%,-8%
COc1cccc(CNC(=O)CCC2CCCN(C/C=C/c3ccccc3OC)C2)c1 (stereo not drawn),1,0%,i,-12%,7%,1%
COc1ccc(NS(=O)(=O)c2cc(NC(=O)/C=C/c3cc(OC)ccc3OC)ccc2N2CCCCC2)cc1,0,110%,i,3%,nt,10µM*
COc1ccc(CN(C)C(=O)C23CC4CC(CC(Cl)(C4)C2)C3)c(OC)c1OC,-2,1%,i,4%,-2%,-8%
CCN(CC)S(=O)(=O)c1ccc(-c2nnc(SCc3nnc(-c4ccc(C)cc4)o3)n2CC)cc1,4,2%,nt,3%,3%,-19%
COC(=O)[C@@]1(Cc2ccc(F)cc2)[C@H]2c3cc(C(=O)N(C)C)n(Cc4cccc5ccccc45)c3C[C@H]2CN1C(=O)c1ccccc1,1,nt,nt,nt,nt,1%
O=C1CC(N(CCc2ccccc2)C(=S)Nc2cc(Cl)ccc2Cl)C(=O)N1c1c(Cl)cccc1Cl (stereo not drawn),1,0%,i,6%,-5%,10µM*
CCCn1c2ccccc2c2nnc(SCc3[nH]c(=O)[nH]c3C(=O)CCCCC(=O)OCC)nc21,2,-2%,i,33%,?,8%
COc1ccc(-c2cc(=O)c3c(O)cc(O[C@H]4OC(COC5OC(C)C(O)C(O)[C@H]5O)C(O)C(O)C4O)cc3o2)cc1O (stereo partly drawn),1,nt,nt,12%,nt,25µM*
SMILES,Menin MLL FP FL,ASM inhibitor,pAkt inh,CXXC DNA block,MBNL1-CUG inh,Menin MLL FP TR
COc1ccc(C2C(C(=O)OCC3CCCO3)=C(C)NC3=C2C(=O)CC(c2ccco2)C3)cc1O (stereo not drawn),-3,37%,-113%*,1%,15%,1%
CN(C)c1ccc(/C=N/NC(=O)C(=O)N2CCCCCC2)cc1,0,4%,i,9%,?,-23%
O=C1C2=C(Nc3ccccc3SC2c2ccco2)c2ccccc21 (stereo not drawn),2,-26%,-114%*,-2%,?,?
CCn1c(O)c(/C=C2\C=Nc3ccccc32)sc1=Nc1ccccc1,?,-14%,-89%*,29%,-15%,?
Cc1ccc(OCCn2cc(C#N)c3ccccc32)cc1,2,-10%,-106%*,4%,-3%,17%
CCN(CC)c1ccc(C(=O)Nc2cccc(F)c2)cc1,5,-7%,-115%*,-5%,-7%,?
O=Cc1cccc(OC(=O)/C=C/c2ccco2)c1,?,-2%,i,47%,6%,?
Cc1onc(-c2c(F)cccc2Cl)c1C(=O)NCc1ccccn1,1,2%,-109%*,0%,-7%,2%
Cc1cccc(NCCNc2cccc(C)c2)c1,1,-2%,-104%*,4%,-2%,7%
Clc1ccc(N/N=C/c2ccncc2)cc1Cl,3,0%,i,15%,-4%,24%
O=C(Nc1nccs1)c1cccc(S(=O)(=O)N2CCOCC2)c1,6,0%,-114%*,8%,3%,0%
O=C(CN1C(=O)CNC1=O)Nc1cccc(C(F)(F)F)c1,0,1%,-101%*,1%,-3%,-9%
Cc1cc(N2CCCCCC2)nc2ccc(F)cc12,nt,429%,-92%*,nt,nt,nt
O=C(NCCc1ccc(Cl)cc1)Nc1cccc(Cl)c1,1,-12%,i,0%,8%,?
O=C(O)CSc1nnc(CNc2ccc(Cl)cc2)n1Cc1ccccc1,-1,6%,-113%*,4%,-4%,14%
COCCn1c(=N)c(C(=O)NCCc2ccc(OC)cc2)cc2c(=O)n3cccc(C)c3nc21,6,74%,-107%*,5%,25%,-8%
C=CCOC(=O)C1CC=CCC1C(=O)Oc1ccc(F)cc1F (stereo not drawn),-2,2%,-80%*,8%,2%,-1%
O=C(NC1CCCC1)C(c1ccc(N2CCOCC2)cc1)N(Cc1ccco1)C(=O)c1ccco1 (stereo not drawn),2,0%,i,-1%,1%,-11%
O=c1oc2c3c4c(cc2c(C(F)(F)F)c1CCN1CCOCC1)CCCN4CCC3,?,9%,-109%*,?,17%,?
